Laboratory results reported in PubChem BioAssay (NCI).
This is part of a sample that, as a whole, favours compounds with a hit. Of some 79,000 tested, about 15% had one in any assay. Values without a mark were called inactive. Activity calls are given as the source filed them. No stated cut-off is given here; in the data, active means growth inhibition above about 70%; inactive means the rest.

Tests used:
[1] = NCI Yeast Anticancer Drug Screen. Data for the rad50 strain (AID 155);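 further: 0% = growth of vehicle-only cultures of the same strain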; conditions: S. cerevisiae rad50 strain growth inhibition; at 50.0 µM; hits give high values
Outline: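 Relative growth inhibition (compound vs vehicle) was measured in yeast with a defined repair-gene alteration.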

[2] = NCI Yeast Anticancer Drug Screen. Data for the mec2-1 strain (AID 157); conditions: S. cerevisiae mec2-1 strain, at 50.0 µM, hits give high values
Outline: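 Each compound was tested on mec2-1 yeast, a strain altered in DNA damage repair or cell cycle control. Growth inhibition is reported relative to vehicle.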

[3] = NCI Yeast Anticancer Drug Screen. Data for the sgs1 mgt1 strain (AID 161);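 further: 0% = growth of cultures given vehicle only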; conditions: S. cerevisiae sgs1 mgt1 strain, at 50.0 µM, hits give high values
Outline: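 Genetically altered yeast, compound exposure, growth inhibition relative to vehicle.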

[4] = NCI Yeast Anticancer Drug Screen. Data for the cln2 rad14 strain (AID 165);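 further: 0% = growth equal to vehicle treated cultures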; conditions: S. cerevisiae cln2 rad14 strain, at 50.0 µM, hits give high values
Outline: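 Test compounds were added to cln2 rad14 yeast cultures; inhibition of growth was then determined by comparison with vehicle treatment.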

[5] = NCI Yeast Anticancer Drug Screen. Data for the bub3 strain (AID 167); conditions: S. cerevisiae bub3 mutant strain, at 50.0 µM, hits give high values
Outline: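 Screening used yeast with an engineered genetic alteration affecting cell cycle control. Compound-exposed cultures were compared with vehicle cultures, and reduced growth was taken as inhibition.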

[6] = NCI Yeast Anticancer Drug Screen. Data for the mlh1 rad18 strain (AID 175); conditions: S. cerevisiae mlh1 rad18 strain growth inhibition; at 50.0 µM; hits give high values
Outline: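 Inhibition values reflect reduced growth of mutant yeast versus vehicle-treated controls following compound exposure; the mutations affect DNA damage repair.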

Row | Structure (SMILES) | growth inhibition [1] | growth inhibition [2] | growth inhibition [3] | growth inhibition [4] | growth inhibition [5] | growth inhibition [6]
1 | O=C(NCCCCNCCCNC(=O)c1ccc([N+](=O)[O-])cc1)c1ccc([N+](=O)[O-])cc1 | -5.5% | 4.1% | -11.1% | -26.3% | 4.4% | -11.4%
2 | O=C(Nc1ccc(Br)cc1)C(=O)C(C(=O)c1ccccc1F)C1OC(=O)c2ccccc21 (stereo not given) | -17.6% | -1.65% | -13.8% | -50.9% | -5.4% | 7%
3 | Cc1ccsc1/C=N/Nc1nncc2ccccc12 | 20.3% | 5.35% | 20.6% | 9.05% | 30.4% | 9.7%
4 | CN(CC(O)CN1CCCc2ccccc21)C1CCCCC1 (stereo not given) | -5.8% | 0.25% | 17.9% | -16% | 46% | 19.2%
5 | O=S(=O)(O)CCNC(=S)C(=S)NCCS(=O)(=O)O | 29.1% | 14.2% | 7.75% | 6.2% | 8.7% | 5.7%
6 | COC(=O)C(C)(C)N=CN(C)C | -19.7% | 13.1% | -7.8% | 15.5% | -27.9% | 3.55%
7 | O=C(CSc1c2ccccc2nc2ccccc12)Nc1ccccc1-c1ccccc1NC(=O)CSc1c2ccccc2nc2ccccc12 | 27.4% | 9.75% | 18.6% | 6.9% | 19% | 34.5%
8 | CCO/C=C1/N=C(c2ccc3ccccc3c2)OC1=O | 35.9% | 9.8% | 13.3% | -23.7% | -32.2% | 14%
9 | COc1ccc(/C=C2/C[N+](C)(C)C/C(=C/c3ccc(OC)cc3)C2=O)cc1 | 10.3% | 11.8% | -7.15% | 6.15% | 16.4% | -2.25%
10 | O=C(O)CC(=O)CC(=O)c1ccccc1 | -14.8% | -18.5% | -23.4% | -30.7% | -2.1% | -7.4%
11 | CC(=O)Nc1ccc(S(=O)(=O)n2c(=O)oc3cc(Cl)ccc32)cc1 | 3.4% | -2.6% | 3.1% | -2.4% | 2.95% | 13.5%
12 | N#CN1CCC2CC(=O)CCC2C1 (stereo not given) | 6.2% | 2.95% | -6.5% | 5.75% | 0.75% | -10.6%
13 | CSCCC(NCc1c(O)ccc2c(-c3ccccc3)cc(=O)oc12)C(=O)O (stereo not given) | -23.3% | -20.5% | -30.1% | -1.5% | -2.95% | -31.2%
14 | COC(=O)/C(=C\SCc1ccccc1)NC(C)=O | 0.45% | 6.7% | -1.55% | -7.7% | -24.2% | -20.8%
15 | COC(=O)Nc1nc2ccc(SC)cc2c(=O)[nH]1 | -9.55% | -5.55% | 3.2% | 6.45% | -17.8% | -29.6%
16 | CC(=NC1CCCCC1)c1ccccc1O | 24.4% | -11.1% | -3.35% | -23.9% | 13.6% | 16.8%
17 | NC1=NN(c2ccccc2)C(=O)C1/C(=N\NC(=O)c1cc2ccccc2cc1O)C(=O)Nc1cccc(C(F)(F)F)c1 (stereo not given) | 47% | 15.7% | -33.5% | 19.9% | 20.5% | 31.4%
18 | Fc1cccc(Cl)c1CSc1n[nH]c(C(F)(F)F)n1 | -4.65% | -24.1% | 10.5% | 3.2% | 11.1% | 2.45%
19 | O=C(O)CSc1n[nH]c(-c2ccc(O)cc2)n1 | -18.3% | -7.25% | -7.5% | 18.6% | 4.95% | 37.2%
20 | Nc1ccc(C(=O)N/N=C/c2ccc(Cl)cc2Cl)cc1 | 27% | -4.05% | 11.9% | 8% | 13.1% | -5.75%

Row | Structure (SMILES) | growth inhibition [1] | growth inhibition [2] | growth inhibition [3] | growth inhibition [4] | growth inhibition [5] | growth inhibition [6]
21 | O=c1nc(Nc2ccccc2)ccn1C1OC(CO)C(O)C1O (stereo not given) | -7.95% | 0.25% | 0.2% | 12% | 7.55% | 5.85%
22 | NC(=O)C1C(=O)c2cccc3c2C1CCCC3 (stereo not given) | -11% | 9.85% | -5.6% | -31% | -11% | 20.7%
23 | CC[C@H]1OC(=O)[C@H](C)[C@@H](OC2CC(C)(OC)C(O)C(C)O2)[C@H](C)[C@@H](OC2OC(C)CC(N(C)C)C2OC(=O)CCC2CCCC2)[C@](C)(O)C[C@@H](C)C(=O)[C@H](C)[C@@H](O)[C@]1(C)O (stereo not given in full) | 3.25% | -6.95% | 4.05% | 0.65% | 7.3% | -9.55%
24 | CCOC(=O)C1/C(=N\N=C2\c3c(nnp3N(CCOS(C)(=O)=O)CCOS(C)(=O)=O)C(C(=O)OCC)C(c3ccc(OC(C)=O)cc3)C2C(=O)OCC)c2c(nnp2N(CCOS(C)(=O)=O)CCOS(C)(=O)=O)C(C(=O)OCC)C1c1ccc(OC(C)=O)cc1 (stereo not given) | 6.75% | -0.05% | -3.85% | 4.25% | 10.3% | -4.5%
25 | Cc1nc(C(=O)O)c2ccccc2n1 | -2.8% | 2.45% | -8.05% | 3.6% | -9.65% | 4.6%
26 | CC(=O)C1CCCC(=O)/C=C/C(=O)O1 (stereo not given) | 3.4% | -12.8% | -7% | 5.8% | 11.5% | -18%
27 | O=C1ON=C(c2ccccc2)/C1=C\C=C\c1ccccc1 | 18.2% | 9.9% | 1.45% | 23.1% | 35.6% | 14.5%
28 | CCOCCOc1nc(C)cc(C)c1C#N | -30.9% | -41.5% | -8.05% | -6.4% | -29.5% | -20.9%
29 | O=C(CO)c1ccccc1 | -11.9% | 10.3% | -3.8% | 25.6% | 4% | 19.6%
30 | Nc1cc(S(N)(=O)=O)ccc1O | 10.3% | -11.6% | -21.9% | -10.6% | -12% | 12.4%
31 | COc1cc(C=C2N=C(c3ccccc3)N(n3c(-c4ccccc4)nc4ccccc4c3=O)C2=O)cc(OC)c1OC | -7.4% | -6.6% | 9.45% | 7.85% | 0.65% | 21.6%
32 | C=C(C)C1Cc2cc(C(C)=O)ccc2O1 (stereo not given) | 12.7% | -11.7% | 9.55% | 5.8% | -4% | -59.2%
33 | Cn1c(N2CCCC2)c(C=O)c(=O)n(C)c1=O | 4.5% | 1.45% | 8.6% | 21.3% | -10.9% | -15.1%
34 | CCN(CC)CCOC(=O)c1ccc(Cl)c(Cl)c1 | 13.8% | -5.9% | 19.9% | -46.3% | -6.6% | -9.4%
35 | Cn1c(O)c(C=Nc2ccccc2Cl)c(=O)n(C)c1=O | -11.1% | -4.65% | -9.7% | -38.6% | 0.55% | -28.4%
36 | Cc1ccc(Nc2c3ccccc3nc3ccccc23)cc1C | 98.8% (active) | 95.8% (active) | 97.7% (active) | 90.6% (active) | 90.2% (active) | 98.5% (active)
37 | Cc1nc2c(=O)[nH]c3ccccc3c2o1 | -3.25% | 7% | 3.1% | -7% | -10.3% | -32.4%
38 | O=c1[nH]c(-c2ccccc2)c(-c2ccccc2)nc1Cl | 6.35% | 1.8% | 6.5% | -11.7% | -19.1% | 18.1%
39 | O=C(COc1ccc(Cl)c(Cl)c1)NCc1cccc(NC(=O)CBr)c1 | 99.2% (active) | 99.5% (active) | 45.2% | 99.5% (active) | 99.2% (active) | 99.2% (active)
40 | NC(=Nc1ccc(S(=O)(=O)Nc2cnccn2)cc1)/N=C(/N)Nc1ccc(Br)cc1 | 4.2% | 3.9% | 15.7% | -4.65% | -5.65% | 27.1%
